An excerpt weighted towards active compounds, which were near 8.3% of everything screened.
RORgamma inh – blocks mouse ROR gamma transcriptional activity; 310,000 compounds, 5.4% hits; Potency, µM (highest dose often 53.6 µM), without a hit: at the highest dose activity change, negative = inhibition, usual class: inhibitors; P51450; Drosophila S2 Gal4-RORgamma UAS-luciferase reporter, 20 h; further: potency means the concentration at half of the fitted maximal effect; on the % scale 0 is the no-effect control and ±100 the full control effect; nearly all actives have a fitted effect of over 60% in size
Target sequence (P51450 whole entry, looked up, the tested form may be a part): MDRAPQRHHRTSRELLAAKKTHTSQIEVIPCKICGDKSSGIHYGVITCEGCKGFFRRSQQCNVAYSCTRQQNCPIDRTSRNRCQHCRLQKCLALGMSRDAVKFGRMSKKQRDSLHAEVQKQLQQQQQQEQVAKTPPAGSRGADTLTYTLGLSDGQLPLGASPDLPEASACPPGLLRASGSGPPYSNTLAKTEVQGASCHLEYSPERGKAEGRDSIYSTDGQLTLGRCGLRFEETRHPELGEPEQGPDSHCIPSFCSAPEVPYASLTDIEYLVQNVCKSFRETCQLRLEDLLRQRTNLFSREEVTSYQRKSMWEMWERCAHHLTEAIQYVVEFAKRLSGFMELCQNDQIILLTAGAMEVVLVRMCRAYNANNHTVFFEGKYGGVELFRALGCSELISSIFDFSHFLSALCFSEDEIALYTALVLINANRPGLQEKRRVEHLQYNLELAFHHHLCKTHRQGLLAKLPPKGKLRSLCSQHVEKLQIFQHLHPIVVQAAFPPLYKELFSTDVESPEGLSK
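Drosophila Schneider cells stably carrying a metallothionein-driven Gal4 DBD–ROR gamma fusion and a UAS-Photinus luciferase reporter were exposed to compound for 1 hr, then induced with copper sulfate (700 uM final) for 20 hr at ambient temperature before luminescence reading.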
MCF10A rerep – induces DNA re-replication in MCF 10a normal breast cells; 350,000 compounds, 2.9% hits; MCF 10A DNA re-replication, Hoechst nuclear intensity, 48 h; Potency, µM (titrated, usually from 46.1 µM), for inactives: at the highest dose activity, positive = re-replication, hits mostly activators; further: potency means the concentration at half of the fitted maximal effect; % of control where 0% means no effect; nearly all actives have a fitted effect of over 50% in size
Giardia kill – Giardia lamblia killing; 340,000 compounds, 0.15% hits; AID 540267; Giardia lamblia trophozoite viability; activity change, % at 7.66 µM, hits read low; in the data active means activity change below about -80%; inconclusive means between about -30% and that limit;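 further: parasites exposed to compound for two days anaerobically before the ATP read; on the % scale 0 is the no-effect control and ±100 the full control effect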
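Media and compound were dispensed first, then trophozoites at 100 cells/well; plates sat 48 hrs at 37 deg C without oxygen before ATP luminescence reagent was added and read after 15-30 min at room temperature.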
Gal4-VP16 FLuc – Gal4-VP16 reporter inhibition counter-screen. Drosophila S2 Gal4-VP16 UAS-luciferase, luminescence, 20 h. Potency, µM (doses to about 53.6 µM), for the others: at the highest dose activity, negative = inhibition, usual class: inhibitors. 310,000 compounds, 3.5% hits. AID 2546;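 further: Gal4-VP16 expression switched on by copper sulfate through the metallothionein promoter; potency means the concentration at half of the fitted maximal effect; on the % scale 0 is the no-effect control and ±100 the full control effect; nearly all actives have a fitted effect of over 50% in size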
SW480 rerep – inducers of DNA re-replication in SW480 colon cancer cells; AID 624297; SW480 DNA re-replication, Hoechst DNA content imaging, 48 h; 340,000 compounds, 1.8% hits; Potency, µM (series often up to 46.1 µM), for inactives: top-dose re-replication activation, usual class: activators; further: potency means the concentration at half of the fitted maximal effect; % of control where 0% means no effect; nearly all actives have a fitted effect of over 55% in size
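Quantitative HTS format with DMSO vehicle controls; 48 hr drug incubation at 37 C, then 40 min Hoechst staining and scanning imager measurement at 405 nm excitation.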
BCR signal inh – blocks chronic active B-cell receptor signaling. ABC-DLBCL IkBa-CBG/CBR reporter, luminescence ratio, 4 h. Potency, µM (doses to about 46.1 µM), inactives show at the highest dose activity change, negative = inhibition, hits mostly inhibitors. 340,000 compounds, 0.05% hits; active means well fitted inhibition curve with a large enough effect in the signal ratio, with a control signal flat, not every such curve was filed as active; inconclusive means small, poorly fitted or top-dose-only effect, or effect the other way, or a change in a side signal; the % refers to the signal ratio;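 further: potency means the concentration at half of the fitted maximal effect; plate controls were basal doxycycline-induced cells for no effect and cells given 10 µM MG132 for full effect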
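Compounds up to 46 uM were incubated four hours with TMD8 cells whose green CBG68 luciferase is fused to IkappaBalpha; red CBR luminescence normalised the signal, and concentration-effect curves were fitted to fusion, red and ratio data.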
* = called active by the depositor; ? = inconclusive; . = no result given; [ ] = another dose, or the depositor's remark. Unless noted, the call rests on the fitted dose curve; in most records, active means well fitted curve in the direction sought with a large enough effect; inconclusive means small, poorly fitted or top-dose-only effect, or another doubt; inactive means no such curve, though single readings can be large; an effect the other way counts as inactive or inconclusive.

SMILES	RORgamma inh	MCF10A rerep	Giardia kill	Gal4-VP16 FLuc	SW480 rerep	BCR signal inh
Cc1ccc(NC(=O)c2ccccc2NS(=O)(=O)c2ccc(F)cc2)cc1S(=O)(=O)N1CCCCC1	?	?	15	10µM*	?	?
Cc1ccc(S(=O)(=O)N2CCCN(C(=O)CNC(=O)c3cccc(C)c3)CC2)cc1	.	-4%	-5	.	7%	3%
S=C(Nc1cccnc1)NC1CC2CCC1C2 (centres undefined)	-6%	1%	28	-5%	?	?
CCCCCC(=O)NNC(=S)NC(C)=O	-40%	-6%	-3	-9%	-2%	-18%
Cc1noc(C)c1COC(=O)c1ccc(N(C)C)cc1	12%	0%	-13	-3%	-10%	0%
CCNC(=S)NNC(=O)CSc1nc2ccccc2[nH]1	4µM*	-7%	5	13µM*	-4%	-1%
O=[N+]([O-])c1ccc(NN=Cc2cccc(O)c2)nc1	.	16µM*	-23	.	?	.
O=[N+]([O-])c1cc(S(=O)(=O)N2CCCCCC2)ccc1Cl	-43%	16µM*	-12	3%	22%	-1%
Cc1ccccc1NC(=S)N(Cc1cccs1)C1CCCCC1	13µM*	19%	-4	4%	1%	1%
O=C(CSc1nnc(-c2cnccn2)n1Cc1ccco1)c1ccccc1	29%	0%	-3	6%	-13%	0%
Cc1ccc(-n2c(C)c3c(C)nnc(C)c3c2C)cc1N	-18%	0%	-4	-12%[10 µM]	-2%	-7%
CC(=O)N1CCN(c2ccc(NCc3ccc(F)cc3)cc2)CC1	51%	-1%	3	11%	3%	?
O=C(NN=C1CCCC1)c1ccc(O)cc1	11µM*	8%	-2	?	-41%	?
CCOc1ccc(N/C(SCc2cccc([N+](=O)[O-])c2)=C(/C#N)C(N)=O)cc1	-2%	?	1	-8%	19%	?
CCCCOc1ccc(CNC(=S)N/N=C/c2ccc(OC)c(OC)c2)cc1	4.5µM*	5%	11	2.5µM*	?	?
COCCCNC(=O)Cn1c(=O)n(-c2cccc(C)c2)c(=O)c2c1c1cc(C)ccc1n2C	.	.	.	.	.	-1%
FC(F)(F)c1cnc2c(c1)[nH]c(=S)n2-c1ccc(Cl)cc1	7.9µM*	?	-8	?	-4%	11%
Cc1cccc(N2CCN(C(=S)NCc3ccco3)CC2)c1C	-35%	18%	-5	-4%	1%	-1%
O=C(CSc1ccc2ccccc2c1)Nc1nc2ccccc2[nH]1	11µM*	1%	9	?	-5%	?
O=[N+]([O-])c1nn(-c2ccccc2)n(O)c1=NC1CCN(Cc2ccccc2)CC1	-4%	?	-85*	19%[10 µM]	10µM*	7%
CC(C)(C)OC(=O)N[C@@H](Cc1ccccc1)c1nnc(S(=O)(=O)Cc2cccc(F)c2)o1	4.5µM*	?	13	4.5µM*	?	?
Cc1ccc(Nc2c(-c3ccc(N4CCOCC4)cc3)nc3cnccn23)cc1	40%	18µM*	2	14%	?	-14%
Cc1cc(C(=O)O)ccc1N/C=C1\CCCC(C)C1=O (centres undefined)	3.5µM*	9%	2	3.5µM*	3%	?
COc1ccc2cc(CCNC(=O)c3ccc(S(=O)(=O)N4CCOCC4)cc3)c(=O)[nH]c2c1	?	6%	9	-11%	6%	-1%
CC(C)c1c(C(=O)N/N=C/c2ccccc2OCc2c(F)cccc2Cl)nnn1-c1nonc1N	-13%	?	-1	-4%	9.2µM*	2%
SMILES	RORgamma inh	MCF10A rerep	Giardia kill	Gal4-VP16 FLuc	SW480 rerep	BCR signal inh
COc1ccc(NC(=O)CNCc2ccc(Cl)cc2)cc1S(=O)(=O)N1CCOCC1	.	7%	8	.	-14%	1%
COC(=O)c1ccc(C2C(C#N)=C(N)Oc3cc(N)ccc32)cc1 (centres undefined)	-15%	-3%	10	14%	-3%	-2%
O=C(COC(=O)[C@H](Cc1ccccc1)NC(=O)c1ccco1)Nc1ccccc1OC(F)F	.	4%	-9	.	-2%	-7%
Cc1ccccc1NC(=S)N(Cc1cccnc1)Cc1ccco1	25%	2%	-12	?	3%	-3%
CCOc1ccc(NC(=S)c2ccc3ccccc3n2)cc1	6.3µM*	0%	-11	?	-10%	?
CCCCCCC[N+](CC)(CC)CCCCc1ccc(Cl)cc1	25%[16.9 µM]	?	-7	0%[17 µM]	18%	?
CN1CCN(C2=Cc3ccccc3Sc3cc(F)c(F)cc32)CC1	7.9µM*	-14%	-3	7.9µM*	1%	-6%
O=C(C1=C[C@H](c2ccc3c(c2)OCO3)C[C@H](OCc2ccc(CO)cc2)O1)N1CCCCCCC1	14µM*	?	13	-29%	20%[9.22 µM]	-8%
COc1cccc(/C=N/NC(=O)c2ccc(=O)n(C)c2)c1O	0.63µM*	?	-5	3.2µM*	14%	-4%
C[C@H]1CN([C@@H](C)CO)C(=O)c2cccc(NS(=O)(=O)c3ccc(F)cc3)c2O[C@H]1CN(C)S(=O)(=O)c1cn(C)cn1	.	-24%	-17	.	-1%	0%
COc1ccccc1N1C(=O)CC(Sc2nc(C)cc(C)n2)C1=O (centres undefined)	11µM*	6%	-6	-19%	-5%	?
O=S(Cc1ccc(Br)cc1)Cc1nnc(SCc2ccc(Br)cc2)n1-c1ccccc1 (centres undefined)	?	23µM*	-19	-21%	?	?
COc1ccc(/C(C)=N/NC(=S)NCCc2ccccc2)cc1	0.28µM*	10%	13	1.1µM*	10%	?
N#C/C(=C/c1ccc(-c2ccc(S(N)(=O)=O)cc2)o1)c1nc2ccccc2s1	?	3.7µM*	-22	?	10µM*	-23%
CCc1nnc(NC(=S)Nc2ccccc2)s1	0.28µM*	11%	-7	0.89µM*	-3%	?
CCN(CC)c1ccc(Nc2cc3n(c(=O)n2)CCc2cc(OC)c(OC)cc2-3)cc1	-12%	?	5	4%	?	11µM*
Cn1c(/C=C/c2cccc(Br)c2)nc2ccccc2c1=O	-19%	23µM*	-9	8%	18µM*	?
O=C(c1ccccc1)c1ccccc1N1C(=O)C=CC1=O	5µM*	5.2µM*	0	7.1µM*	?	?
COC(=O)c1ccc(C(/C=C/[C@@H](C)C(=O)NCCN2CCCC2)NC(=O)OCc2ccccc2)cc1 (some centres undefined)	21%	.	.	8%	.	.
C#CC[N+](C)(C)CCCCCCCCC	27%	9.2µM*	22	-2%	?	7%

Screens deposited in PubChem BioAssay by National Center for Advancing Translational Sciences (NCATS).
